This assay can be described thus: inhibitors of T. brucei MetRS aminoacylation, late-stage follow-up, biochemical, radioactivity, round 1 (AID 743060). Conditions: purified enzyme, radiolabel aminoacylation, scintillation, 2 h; at 10 µM; stronger effect = higher value.
In general, inhibition refers to the drop in the measured response relative to a control, in per cent. For `O=C(C[C@H]1C(=O)N(Cc2ccccc2)C[C@@H]1c1ccc(Br)cc1)Nc1ccc(Br)cc1`, the inhibition is 94.4%.

Consider `O=C(NCCc1nc2ccccc2[nH]1)c1ccc(Cl)cc1Cl`, for which the inhibition was 94.9%.

Regarding `O=C(CSC1CC(=O)N(c2cccc(Cl)c2)C1=O)Nc1ccc(Br)cc1` (centres undefined), the inhibition was 79.9%. The figure for `Cc1[nH]c2ccc(Br)cc2c(=O)c1CN1CCCCCC1` is 86.6%; for `CCC(=O)c1cn(CC(=O)Nc2cccc(C(F)(F)F)c2)c2ccccc12` it is 4.46%. The figure for `O=C(Cn1cc(C(=O)c2ccccc2)c2ccccc21)Nc1cccc(C(F)(F)F)c1` is 65.9%. `CCN(CC)C(=O)C(=O)c1cn(CC(=O)N2CCCc3ccccc32)c2ccccc12`: the inhibition is -17.2%. The figure for `O=C1CC(SCc2nc3ccccc3[nH]2)C(=O)N1c1cccc(Cl)c1` (centres undefined) is 52.6%.

Consider `CC(C)(C)[C@H]1C=C(C(=O)NCc2nc3ccccc3[nH]2)O[C@@H](OCc2ccc(CO)cc2)C1`, for which the inhibition stood at 83.8%. Take `Cc1cc2cc(C(=O)N3CCCC(c4nc5ccccc5[nH]4)C3)ccc2o1` (centres undefined): the inhibition is 78.2%.

With `COc1ccccc1-n1c(SCC(=O)Nc2ccc(Cl)cc2)nc(O)c(Cc2ccccc2)c1=O`, the inhibition was determined as 67%. The figure for `O=C(NCc1nc2ccccc2[nH]1)C1=C[C@@H](c2csc3ccccc23)C[C@@H](OCCCCO)O1` is 89.2%; for `CCc1ccc2c(c1)c1nnc(SCC(=O)Nc3ccc4c(c3)OCO4)nc1n2C` it is -8.11%. The figure for `CC(=O)N(CCc1ccccc1)C1CC(=O)N(c2ccc(Br)cc2)C1=O` (centres undefined) is -21.2%; for `COc1ccc(CNC(=O)CSc2nnc3c(n2)[nH]c2ccc(F)cc23)cc1` it is 89.6%; for `CC1Cc2ccccc2N1C(=O)Cn1cc(C(=O)C(=O)N2CCOCC2)c2ccccc21` (centres undefined) it is -14.7%. The figure for `COc1ccc(OCC(O)CNC(=O)Nc2ccc(Cl)cc2)cc1` (centres undefined) is 61.9%. As for `CN(CC(=O)Nc1ccc(Cl)cc1)C(=O)c1ccc(-n2cncn2)c([N+](=O)[O-])c1`, the inhibition came out at 92.5%. Take `O=C(NCc1nc2ccccc2[nH]1)C1=C[C@@H](c2ccc3c(c2)OCO3)C[C@@H](OCCCCO)O1`: the inhibition was determined as 93.7%. The figure for `O=C(NCc1nc2ccccc2[nH]1)C1=C[C@H](c2ccccc2)C[C@H](OCc2ccc(CO)cc2)O1` is 61.8%. Take `CC(=O)c1ccc(N2CCN(C(=O)CCCn3c(=O)[nH]c4ccc(Br)cc4c3=O)CC2)cc1`: the inhibition was 97%. For the compound `CCO[C@H]1OC(C(=O)NCc2nc3ccccc3[nH]2)=C[C@@H](c2ccc(Br)cc2)[C@@H]1CCCO`, the inhibition was 81.6%.

With `O=C(CC=NOCc1ccc([N+](=O)[O-])cc1)Nc1ccc(Cl)cc1`, the inhibition came out at 86.5%.

Turning to `O=C(NCc1nc2ccccc2[nH]1)C1=C[C@@H](C2CC2)C[C@@H](OCc2ccc(CO)cc2)O1`, the inhibition amounted to 93.6%. The figure for `O=C(C(=O)N1CCOCC1)c1cn(CC(=O)N2CCCc3ccccc32)c2ccccc12` is -4.11%; for `O=C1CC(NCCc2ccccc2)C(=O)N1c1ccc(Br)cc1` (centres undefined) it is -9%. The figure for `Cc1cccc2[nH]c(C3CCCN(C(=O)c4cccc5cccnc45)C3)nc12` (centres undefined) is -4.34%; for `COc1ccccc1NC(=O)Cn1cc(C(=O)C(=O)N2CCOCC2)c2ccccc21` it is -13.7%. The figure for `O=C(NCc1nc2ccccc2[nH]1)C1=C[C@H](c2ccc3c(c2)OCO3)C[C@H](OCCCCO)O1` is 79.4%; for `O=C(Cn1cc(C(=O)C(=O)N2CCOCC2)c2ccccc21)NCC1CCCO1` (centres undefined) it is 1.28%.

For the compound `Cc1ccc2[nH]c3nc(SCC(=O)Nc4ccc(C(F)(F)F)cc4)nnc3c2c1`, the inhibition came out at 15.1%. The figure for `O=C(CC=NOCc1ccc([N+](=O)[O-])cc1)Nc1ccc(Br)cc1` is 84.7%; for `CN1CC(=O)N2C(c3cccc([N+](=O)[O-])c3)c3[nH]c4ccccc4c3C[C@H]2C1=O` (some centres undefined) it is 96.7%; for `O=C(Cn1cc(C(=O)C(=O)N2CCCC2)c2ccccc21)Nc1ccccc1` it is 9.2%.

These data come from PubChem BioAssay AID743060 (The Scripps Research Institute Molecular Screening Center, 2013).
